Screens (PubChem BioAssay)
ASK1 inh – human ASK1 kinase inhibition, primary screen. Q99683. AlphaScreen MKK6 phosphorylation by ASK1, luminescence. inhibition, % at 7.44 µM. 22,000 tested, 0.99% active; in the data active means inhibition above about 35%;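 further: 0% = median of compound wells and 100% = no enzyme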
ULK1 inh – inhibitors of human ULK1 kinase; inhibition, % at 5.96 µM; O75385; AlphaScreen Atg13 phosphorylation by ULK1, luminescence; 30,000 tested, 1.9% active; in the data active means inhibition above about 43%;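 further: 0% = median of compound wells and 100% = no enzyme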
* marks the source's active call; other numbers are inactive results; nt = no result shown. An excerpt weighted towards active compounds, which were near 2.4% of everything screened.

SMILES	ASK1 inh	ULK1 inh
CN(C)CCOC(c1ccccc1)c1ccc(Br)cc1 (centres undefined)	nt	7
Cn1cc(-c2ccc3cnc(Nc4ccc(-n5cnc(N6CCOCC6)n5)cc4)nc3c2C(F)(F)F)cn1	-74	33
N#Cc1ccc(Nc2nccc(-c3cncc(N4CCOCC4)c3)n2)cc1	24	1
CC(C)n1c(-c2ccc(N3CCN(C)CC3)cc2)nc2c(NCCO)ncnc21	0	14
Cc1cnc(Nc2ccccc2)nc1Nc1ccc(N2CCOCC2)cc1	28	30
O=C(O)c1cc(O)c2c(c1)[C@@H]([C@H]1c3cc(C(=O)O)cc(O)c3C(=O)c3c(O[C@H]4O[C@H](CO)[C@@H](O)[C@H](O)[C@H]4O)cccc31)c1cccc(O[C@H]3O[C@H](CO)[C@@H](O)[C@H](O)[C@H]3O)c1C2=O	nt	67*
COc1ccc(-c2nc3c(NCCN4CCOCC4)ncnc3n2C(C)C)cn1	-12	7
O=C(NCc1ccc2c(c1)OCO2)c1c[nH]c2cc(-c3cn[nH]c3)ccc12	12	-22
CC(C)n1cnc2c(Nc3ccc(N4CCOCC4)cc3)nc(Nc3cnccn3)nc21	6	65*
FC(F)(F)c1ccc(Cn2cnc3c(NCCN4CCOCC4)nc(N4CCN(Cc5ccc6c(c5)OCO6)CC4)nc32)cc1	6	-42
Nc1c2c(nc3ccccc13)CCCC2O (centres undefined)	nt	-7
O=C1c2ccccc2-c2n[nH]c3cccc1c23	-43	76*
O=C(NC1CC1)c1ccc(-c2nc(NCCO)c3ncn(C4CCCCC4)c3n2)cc1	1	-4
Cc1cccc(Nc2ccc3c(cnn3-c3cccc(C(=O)NCCN4CCN(C(C)C)CC4)c3)c2)c1Cl	33	-28
c1cc(-c2ccc3cnc(Nc4ccc(-n5cnc(N6CCOCC6)n5)cc4)nc3c2)c[nH]1	19	15
O=C(Cc1ccccc1)Nc1cnn(-c2cccc(C(=O)Nc3ccc(-c4cnc[nH]4)cc3)c2)c1	5	-3
CC(=O)Nc1ccc(NC(=O)Cc2cn(-c3ccc(NCCCN4CCCC4=O)nn3)c3ccccc23)cc1	5	44*
O=C(Nc1cccc(F)c1N1CCC2(CC1)OCCO2)c1ccc(Br)o1	-11	-9
CNC(=O)c1ccccc1Nc1cc(Nc2ccc(C(=O)NC[C@H](O)C(=O)N(C)C)cc2OC)ncc1C(F)(F)F	6	89*
c1cn(-c2ccc(Nc3nc(NC4CC4)c4[nH]cnc4n3)cc2)cn1	-69	57*
FC(F)(F)c1ccc(Cn2cnc3c(Nc4ccc5c(c4)OCO5)nc(Cl)nc32)cc1	15	-31
O=C1CCCN1CCCNc1nc(NC2CCN(Cc3ccccc3)CC2)c2ncn(-c3ccccc3)c2n1	12	7
CC(=O)Nc1ccc(NC(=O)c2cccc(Nc3ccc(N4CCOCC4)cc3)n2)cc1	-10	42
O=C(NCc1ccccc1)c1ccc2cnc(Nc3ccc(-n4cnc(N5CCOCC5)n4)cc3)nc2c1	9	37
O=C(NCc1ccccc1)c1cccc(NCCCN2CCCC2=O)c1	-6	54*
SMILES	ASK1 inh	ULK1 inh
Cn1c(Nc2nc(NCCc3ccc(O)cc3)c3ncn(C4CCCCC4)c3n2)nc2ccccc21	-2	44*
N#C/C(=C\c1ccc(OCCOc2ccccc2)cc1)C(=O)NCC1CCCO1 (centres undefined)	nt	-7
CC(=O)Nc1ccc(Nc2nc(Nc3ccc(-n4ccnc4)cc3)nc3nc[nH]c23)cc1	-13	52*
N#Cc1cc(-c2ccnc(Nc3ccc(N4CCCCC4)cc3)n2)cc(N2CCOCC2)c1	5	-5
Nc1nc(N2CCc3ccccc3C2)nc2c1ncn2Cc1ccc(C(F)(F)F)cc1	7	-17
Cc1ncn(-c2ccc(Nc3ncc(Br)c(-c4cnn(C)c4)n3)cc2)n1	-68	85*
CC(C)NC(=O)c1cccc(NC(=O)Nc2ccc(-c3ncnc4[nH]cc(Cl)c34)cc2)c1	20	70*
Cc1cnc(Nc2cccc(N(C)C)c2)nc1NCCCN1CCCC1=O	-8	20
COc1cc(Nc2nc(-c3ccc(C(=O)NC4CC4)cc3)ncc2C)cc(OC)c1OC	21	35
COc1cc2nc(Nc3ccccc3)nc(Nc3ccccc3)c2cc1OC	16	-12
N#Cc1cc(-c2ccnc(Nc3ccc(N4CCNCC4)cc3)n2)cc(N2CCOCC2)c1	34	93*
Cc1ccc(NC(=S)Nc2ccccc2C(N)=O)cc1	nt	-6
Cn1ccc2cc(-c3ccc(C(=O)NCc4cccnc4)s3)ccc21	12	27
CCN(CC)c1nc(NCCN2CCOCC2)nc(Nc2ccc(-n3ccnc3)cc2)n1	9	0
c1cn(-c2ccc(Nc3nc(Nc4ccc(N5CCOCC5)cc4)c4ncn(-c5ccsc5)c4n3)cc2)cn1	21	46*
CCCCCCn1c(=O)c2c(nc3n2CCCN3c2ccccc2)n(C)c1=O	nt	-6
Cc1noc(C)c1-c1cc(NC2CC2)nc(N)n1	-7	-2
COc1cc2nc(-c3ccc(C(N)=O)cc3)nc(NC3CC3)c2cc1OC	3	-8
CNC(=O)c1ccccc1Nc1cc(Nc2ccc(C(=O)N(C)C)cc2C)ncc1C(F)(F)F	-27	78*
CS(=O)(=O)Nc1ccc(-c2ccnc(Nc3ccc(N4CCC(O)CC4)cc3)n2)cc1	-16	75*
c1cc(Nc2cc(Nc3ccc4c(c3)OCO4)ncn2)ncn1	23	60*
NC(C(=O)N1CCN(c2ccc3[nH]ncc3c2)CC1)c1ccc(Cl)cc1 (centres undefined)	10	13
O=C1CCCN1CCCNc1ncnc2nc(N3CCN(c4ccccn4)CC3)[nH]c12	1	5
O=C1CCCN1CCn1cnc2c(NC3CCN(Cc4ccccc4)CC3)nc(Nc3ccc(N4CCOCC4)cc3)nc21	16	1
CCCNc1nc(N2CCN(c3ccccn3)CC2)nc2c1ncn2-c1ccsc1	16	5
SMILES	ASK1 inh	ULK1 inh
COc1ccc(-c2cncc(-c3cc(NCc4cnc(C)cn4)nc(C)n3)c2)cc1	nt	-13
O=C(c1cccc(Nc2nccc(-c3ccc4c(=O)[nH]c(C5CC5)nc4c3)n2)c1)N1CCCC1	-17	65*
Cc1cccc2nc3c(c(=O)n12)CN(C(=O)c1cccc(C(F)(F)F)c1)CC3	nt	1
CN1CCN(c2cc(-c3cccnc3)nc(-c3ccncc3)n2)CC1	nt	10
CCOc1cc(/C=N/N2C(=O)C3C(C2=O)C2C=CC3C23CC3)ccc1O (centres undefined)	nt	5
CN(c1ncccc1CNc1cc(Nc2ccc3[nH]c(=O)oc3c2)ncc1C(F)(F)F)S(C)(=O)=O	23	39
CN1CCN(c2ccc(-c3cc(NCCCN4CCCC4=O)nc(N)n3)cc2)CC1	-7	-5
N#Cc1cc(-c2ccnc(Nc3ccc(-c4nn[nH]n4)cc3)n2)ccc1N1CCC(O)CC1	-31	75*
COc1cc(OC)cc(OC)c1	nt	6
Cc1cc(NCc2ccccc2)nc(Nc2cccc(N(C)C)c2)n1	23	9
O=C(Cc1cn(-c2ccc(Nc3ccc4ncccc4c3)nn2)c2ccccc12)Nc1ccccc1	2	12
O=C(Nc1ccc(-c2cn[nH]c2)cc1OCCN1CCOCC1)C1COc2ccc(F)cc2C1 (centres undefined)	2	12
Fc1ccc(-c2n[nH]c3ccc(-c4ncn[nH]4)cc23)cc1	-69	71*
c1cc(Cn2cccn2)cc(Nc2nccc(-c3cncc(N4CCOCC4)c3)n2)c1	21	80*
Cc1ncn(-c2ccc(Nc3ncc4cccc(-c5cncc(C(=O)N6CCOCC6)c5)c4n3)cc2)n1	14	0
CC(C)n1cnc2c(Nc3ccc4c(c3)OCO4)nc(N3CCN(Cc4ccc5c(c4)OCO5)CC3)nc21	16	24
O=S(=O)(NC1CCCCC1)c1ccc2c(c1)OCCCO2	nt	4
Cc1c(-c2cnn(C)c2)ccc2cnc(Nc3ccc(-n4cnc(N5CCOCC5)n4)cc3)nc12	-66	60*
Cc1cnc(Nc2ccc(-n3ccnc3)cc2)nc1NCCO	-8	50*
